Records with an inconclusive call do not appear. Activity calls are given as the source filed them. The call rests on the fitted dose curve; in most records, active means well fitted curve in the direction sought with a large enough effect; inconclusive means small, poorly fitted or top-dose-only effect, or another doubt; inactive means no such curve, though single readings can be large; an effect the other way counts as inactive or inconclusive.

Test [1] deals with Alpha-galactosidase A (Homo sapiens) (UniProt P06280). Description: Counterscreen for Glucocerebrosidase Inhibitors: qHTS Assay for Human alpha-Galactosidase at pH 4.5 (AID 992). Put shortly:
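Human enzyme (2 nM) with 80 uM 4-methylumbelliferyl alpha-D-galactopyranoside in 50 mM citric acid, 0.005% Tween-20, pH 4.5, 20 min at room temperature. Compounds 0.7 nM–77 uM; fluorescence Ex 365/Em 440 after pH 10 stop; AC50 from Hill fits.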
In general terms: The purpose of a counterscreen is to sort out artefacts and off-target activity.

Test [2] deals with alpha-glucosidase (Oryza sativa, rice) (UniProt Q653V4). Briefly: Counterscreen for Glucocerebrosidase Inhibitors: qHTS Assay for Rice alpha-Glucosidase at pH 5.0 (AID 997). Put shortly: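 Rice alpha-glucosidase (4 nM final) with 400 uM 4-methylumbelliferyl-alpha-D-glucopyranoside in citrate buffer pH 5.0, 20 min at room temperature, stopped at pH 10; fluorescence 365/440 nm, compounds 0.7 nM–77 uM, AC50 from Hill fits.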

For test [3], the target named is Alpha-galactosidase (Coffea arabica) (UniProt Q42656). Description: Counterscreen for Glucocerebrosidase Inhibitors: qHTS Assay for Coffee Bean alpha-Galactosidase at pH 5.9 (AID 998). Put shortly: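 Green coffee bean enzyme (2 nM) with 4-methylumbelliferyl alpha-D-galactopyranoside (80 uM) in 50 mM citric acid, 0.005% Tween-20, pH 5.9, 20 min at room temperature; compounds 0.7 nM–77 uM. Stopped at pH 10, fluorescence Ex365/Em440; Hill-fit AC50.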

Test [4] in a line: Cell Viability - LYMP2-020 (AID 986). Further: series mostly up to about 92 µM; nearly all actives have a fitted effect of over 55% in size. In a few lines:
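Human lymphoblastoid cells, 2500/well, were pre-incubated 5 hr at 37 C, then exposed to compounds for 24 hr at 37 C in complete medium. Intracellular ATP was read by CellTiter-Glo luminescence, and AC50 was derived by Hill fitting of concentration-response data.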

Test [5] in a line: Cell Viability - LYMP1-002 - Assay at 24 hr (AID 993). Further: potency means the concentration at half of the fitted maximal effect. In a few lines:
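Human lymphoblastoid LYMP1-002 cells, 2500/well in complete medium, were treated with compounds for 24 h at 37 C; intracellular ATP was read by CellTiter-Glo luminescence. AC50 values came from Hill-equation fits of qHTS concentration-response data.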

Test [6] can be described thus: Cell Viability - LYMP1-002 - Assay at 40 hr (AID 994). Further: nearly all actives have a fitted effect of over 60% in size. Further: potency means the concentration at half of the fitted maximal effect. In a few lines:
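Human lymphoblastoid cells, 2500/well in complete medium, were preincubated 5 hr at 37 C, then exposed to compounds for 40 hr at 37 C. Intracellular ATP was read by CellTiter-Glo luminescence after 30 min at room temperature; AC50 from Hill-equation fits.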

Chain of Alpha-galactosidase (Coffea arabica) (Q42656 whole entry, looked up): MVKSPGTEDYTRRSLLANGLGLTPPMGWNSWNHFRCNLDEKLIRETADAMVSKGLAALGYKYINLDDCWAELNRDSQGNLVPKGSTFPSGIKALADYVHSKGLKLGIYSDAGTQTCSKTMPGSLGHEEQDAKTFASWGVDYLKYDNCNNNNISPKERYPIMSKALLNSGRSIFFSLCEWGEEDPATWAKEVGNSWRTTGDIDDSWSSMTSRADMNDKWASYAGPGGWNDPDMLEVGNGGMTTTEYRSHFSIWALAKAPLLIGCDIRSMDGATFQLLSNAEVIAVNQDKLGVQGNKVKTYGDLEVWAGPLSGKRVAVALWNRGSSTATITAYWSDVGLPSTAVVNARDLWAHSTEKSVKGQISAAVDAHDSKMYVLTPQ
Chain of Alpha-galactosidase A (Homo sapiens) (P06280 whole entry, looked up): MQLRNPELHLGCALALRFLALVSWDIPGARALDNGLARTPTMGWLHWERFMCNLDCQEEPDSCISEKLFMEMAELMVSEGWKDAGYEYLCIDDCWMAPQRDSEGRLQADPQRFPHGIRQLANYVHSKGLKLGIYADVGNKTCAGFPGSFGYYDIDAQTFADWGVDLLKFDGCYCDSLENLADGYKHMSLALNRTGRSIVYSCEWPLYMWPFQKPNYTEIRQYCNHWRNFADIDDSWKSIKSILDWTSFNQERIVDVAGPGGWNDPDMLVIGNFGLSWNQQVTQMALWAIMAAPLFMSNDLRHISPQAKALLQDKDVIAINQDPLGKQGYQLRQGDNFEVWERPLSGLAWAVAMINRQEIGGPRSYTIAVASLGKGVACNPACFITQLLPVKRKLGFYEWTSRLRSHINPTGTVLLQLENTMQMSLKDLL

As for `c1ccc2cc(CC3=NCCN3)ccc2c1`, the compound was called inactive in test [1], in test [2] and in test [3].
Turning to `NC(N)=NOCC[C@H](N)C(=O)O`, the compound was classed as inactive in test [1], in test [2] and in test [3].
Take `CCS(=O)(=O)Nc1cccc(C(=C2CCCCC2)c2cnc[nH]2)c1`: the outcome in test [1], in test [2] and in test [3] was inactive.
For the compound `Clc1ccc(N2C[C@H]3CC[C@@H](C2)N3)nn1`, the call in test [1], in test [2] and in test [3] was inactive.
Turning to `CCCN(CCC)CCc1c[nH]c2ccc(C(N)=O)cc12`, the compound was classed as inactive in test [1], in test [2] and in test [3].
`Clc1cc(I)cc(Cl)c1NC1=NCCN1`: the compound was called inactive in test [1], in test [2] and in test [3].
For `O=[N+]([O-])c1ccc2nc(N3CCNCC3)ccc2c1`, the compound was called inactive in test [1], in test [2] and in test [3].
Regarding `CCCN(CCC)C1Cc2cc(OC)c(OC)cc2C1`, the call in test [1], in test [2] and in test [3] was inactive.
On to `C[C@@H]1[C@@H]2Cc3ccc(O)cc3[C@@]1(C)CCN2CC1CC1`, for which the compound was called inactive in test [1], in test [2] and in test [3].
As for `C[N+](C)(C)CCOC(=O)CBr`, the compound was called inactive in test [1], in test [2] and in test [3].
Turning to `N#CCCN`, the outcome in test [1], in test [2] and in test [3] was inactive.
In the case of `O=[N+]([O-])c1ccc(F)c([N+](=O)[O-])c1`, the Potency entry in test [4], in test [5] and in test [6] was “inactive” each time.
Turning to `O=[N+]([O-])c1cc(O)c(O)c([N+](=O)[O-])c1`, the compound was classed as inactive in test [1], in test [2] and in test [3].
As to `CC(C)(C)c1cc(C=C(C#N)C#N)cc(C(C)(C)C)c1O`, the result in test [1], in test [2] and in test [3] was inactive.
Take `CCN(CCCl)Cc1ccccc1Br`: the outcome in test [1], in test [2] and in test [3] was inactive.
Take `C[N+]1(C)[C@@H]2CC[C@H]1CC(OC(=O)c1c[nH]c3ccccc13)C2` (stereo not given in full): the call in test [1], in test [2] and in test [3] was inactive.
In the case of `C[C@H]1CC[C@@H]2[C@@H](C)[C@H]3[C@H](C[C@H]4[C@@H]5CC=C6CC(O[C@@H]7O[C@H](CO)[C@H](O)[C@H](O[C@@H]8O[C@H](CO)[C@@H](O)[C@H](O)[C@H]8O)[C@H]7O[C@H]7O[C@@H](C)[C@H](O)[C@@H](O)[C@H]7O)CC[C@]6(C)[C@H]5CC[C@]34C)N2C1` (stereo not given in full), the Potency in test [5] was 25.1 µM (active); in test [6] it was 39.8 µM (active).
Regarding `NCCc1ccc(S(=O)(=O)F)cc1`, the outcome in test [1], in test [2] and in test [3] was inactive.
`Cc1sc2ccccc2c1CC1=NCCN1`: the call in test [1], in test [2] and in test [3] was inactive.
Take `COc1ccc2[nH]cc(CCN)c2c1`: the call in test [1], in test [2] and in test [3] was inactive.
For `C[N+]1(C)CCC(OC(=O)C(c2ccccc2)c2ccccc2)CC1`, the compound was classed as inactive in test [3].

The values are drawn from PubChem BioAssay (NCATS).
